Results reported in publication PMC7862700, “An all-to-all approach to the identification of sequence-specific readers for epigenetic DNA modifications on cytosine”.

Legend:
Assay in all cases: DAPPL (digital affinity profiling via proximity ligation, sequencing); 10 mM Tris-HCl pH 7.5, 50 mM NaCl, 1 mM DTT, 4% glycerol, room temperature, 30 min; GST-TFs on glutathione beads, 16-mer random dsDNA library, 0.1% formaldehyde crosslink after washing; high values mean tight binding
Conditions in all cases: protein: recombinant; tags: N-terminal GST; dsDNA, one strand shown
ELK1 = biological target: T1, ELK1 (Homo sapiens, UniProt P19419 1-428)
T1 sequence: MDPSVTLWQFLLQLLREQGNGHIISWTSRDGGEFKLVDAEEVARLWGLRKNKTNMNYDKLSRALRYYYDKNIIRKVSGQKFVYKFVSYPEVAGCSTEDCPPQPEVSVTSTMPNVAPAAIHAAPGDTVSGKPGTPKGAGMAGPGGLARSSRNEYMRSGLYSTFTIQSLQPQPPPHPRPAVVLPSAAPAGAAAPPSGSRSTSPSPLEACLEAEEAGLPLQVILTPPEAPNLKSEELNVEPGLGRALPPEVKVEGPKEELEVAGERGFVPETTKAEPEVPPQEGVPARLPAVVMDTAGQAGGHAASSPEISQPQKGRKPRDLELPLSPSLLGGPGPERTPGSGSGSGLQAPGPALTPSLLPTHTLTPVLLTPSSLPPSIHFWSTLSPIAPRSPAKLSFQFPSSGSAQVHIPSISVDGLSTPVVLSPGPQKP
How it was run: (§1)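 Sequencing on an Illumina NextSeq500 followed washing, crosslinking with 0.1% formaldehyde, proximity ligation (BsaI/T4 ligase, 1 h, 37 °C) and PCR amplification of pools that had been incubated for 30 min at room temperature with 200 nmole of a random double-stranded 16-mer DNA library in Tris/NaCl/DTT/glycerol buffer. Each pool held DNA-barcoded human transcription factors, expressed in yeast as GST fusions and captured on glutathione beads, plus a tag-only sample. Binding signal is a hexamer's read frequency for a factor divided by its frequency in the tag-only sample.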

GABPA = biological target: T2, GABPA (Homo sapiens, UniProt Q06546 1-454)
T2 sequence: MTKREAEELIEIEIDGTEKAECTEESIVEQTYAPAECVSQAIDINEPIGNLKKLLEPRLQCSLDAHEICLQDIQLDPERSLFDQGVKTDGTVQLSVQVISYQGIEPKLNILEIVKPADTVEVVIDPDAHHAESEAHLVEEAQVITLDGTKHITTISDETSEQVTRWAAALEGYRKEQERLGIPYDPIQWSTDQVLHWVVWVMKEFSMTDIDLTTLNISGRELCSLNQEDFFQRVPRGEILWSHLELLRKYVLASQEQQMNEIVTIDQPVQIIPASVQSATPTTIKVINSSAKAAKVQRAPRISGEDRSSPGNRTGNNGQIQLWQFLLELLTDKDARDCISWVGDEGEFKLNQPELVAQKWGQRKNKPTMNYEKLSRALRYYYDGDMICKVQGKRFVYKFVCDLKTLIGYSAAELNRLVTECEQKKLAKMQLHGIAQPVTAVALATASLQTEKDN
How it was run: as §1

ELF1 = ELF1 (Homo sapiens, UniProt P32519 1-619)
How it was run: as §1

ETV5 = ETV5 (Homo sapiens, UniProt P41161 1-510)
How it was run: as §1

ELF4 = ELF4 (Homo sapiens, UniProt Q99607 1-663)
How it was run: as §1

ELK4 = biological target: T3, ELK4 (Homo sapiens, UniProt P28324-2 1-405)
T3 sequence: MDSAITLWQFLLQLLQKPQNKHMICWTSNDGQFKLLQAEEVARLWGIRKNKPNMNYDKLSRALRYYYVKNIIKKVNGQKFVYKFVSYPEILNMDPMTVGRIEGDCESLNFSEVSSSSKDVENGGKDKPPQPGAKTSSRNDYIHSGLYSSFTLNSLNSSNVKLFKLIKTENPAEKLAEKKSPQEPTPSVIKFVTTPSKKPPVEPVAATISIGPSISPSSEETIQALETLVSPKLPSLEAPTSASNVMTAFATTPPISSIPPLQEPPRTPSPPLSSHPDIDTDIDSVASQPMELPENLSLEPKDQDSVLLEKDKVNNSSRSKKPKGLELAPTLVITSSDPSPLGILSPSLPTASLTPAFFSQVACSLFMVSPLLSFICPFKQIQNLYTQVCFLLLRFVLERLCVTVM
How it was run: as §1

ELF3 = biological target: T4, ELF3 (Homo sapiens, UniProt P78545 1-371)
T4 sequence: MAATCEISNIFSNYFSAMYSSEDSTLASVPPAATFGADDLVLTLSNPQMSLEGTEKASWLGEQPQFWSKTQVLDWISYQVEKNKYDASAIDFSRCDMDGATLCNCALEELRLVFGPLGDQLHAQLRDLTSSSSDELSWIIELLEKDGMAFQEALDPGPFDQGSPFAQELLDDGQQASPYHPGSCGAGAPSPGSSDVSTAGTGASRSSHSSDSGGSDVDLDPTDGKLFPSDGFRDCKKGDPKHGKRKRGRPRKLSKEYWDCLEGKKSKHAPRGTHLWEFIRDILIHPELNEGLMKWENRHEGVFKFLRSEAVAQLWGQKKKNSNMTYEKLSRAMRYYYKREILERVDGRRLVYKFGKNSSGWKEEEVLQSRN
How it was run: as §1

ETV1 = ETV1 (Homo sapiens, UniProt P50549 1-477)
How it was run: as §1

ERF = biological target: T5, ERF (Homo sapiens, UniProt P50548 1-548)
T5 sequence: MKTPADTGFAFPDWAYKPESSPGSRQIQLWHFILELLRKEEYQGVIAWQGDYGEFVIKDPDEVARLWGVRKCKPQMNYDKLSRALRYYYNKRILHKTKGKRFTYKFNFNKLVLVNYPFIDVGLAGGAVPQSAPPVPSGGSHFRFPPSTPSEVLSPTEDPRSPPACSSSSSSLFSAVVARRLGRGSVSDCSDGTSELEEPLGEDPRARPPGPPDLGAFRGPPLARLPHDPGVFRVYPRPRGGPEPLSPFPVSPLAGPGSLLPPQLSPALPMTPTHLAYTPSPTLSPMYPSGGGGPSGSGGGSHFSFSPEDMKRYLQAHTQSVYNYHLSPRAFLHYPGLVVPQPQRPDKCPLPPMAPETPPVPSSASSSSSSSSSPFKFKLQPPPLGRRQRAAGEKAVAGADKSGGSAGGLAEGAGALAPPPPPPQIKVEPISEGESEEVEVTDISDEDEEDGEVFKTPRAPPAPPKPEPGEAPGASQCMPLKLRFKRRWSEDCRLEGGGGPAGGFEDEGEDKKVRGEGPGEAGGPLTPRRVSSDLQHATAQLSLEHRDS
How it was run: as §1

ETV3L = biological target: T6, ETV3L (Homo sapiens, UniProt Q6ZN32 1-361)
T6 sequence: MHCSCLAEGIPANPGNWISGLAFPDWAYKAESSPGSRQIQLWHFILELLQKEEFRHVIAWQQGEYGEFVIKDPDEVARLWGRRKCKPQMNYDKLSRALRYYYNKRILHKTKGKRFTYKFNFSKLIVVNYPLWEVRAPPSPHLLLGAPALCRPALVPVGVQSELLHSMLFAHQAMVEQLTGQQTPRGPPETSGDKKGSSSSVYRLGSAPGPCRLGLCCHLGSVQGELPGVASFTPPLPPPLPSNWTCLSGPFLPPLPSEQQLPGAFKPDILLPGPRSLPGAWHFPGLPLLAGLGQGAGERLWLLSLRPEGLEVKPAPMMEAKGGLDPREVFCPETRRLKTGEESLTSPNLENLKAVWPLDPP
How it was run: as §1

ETV3 = biological target: T7, ETV3 (Homo sapiens, UniProt P41162-2 1-143)
T7 sequence: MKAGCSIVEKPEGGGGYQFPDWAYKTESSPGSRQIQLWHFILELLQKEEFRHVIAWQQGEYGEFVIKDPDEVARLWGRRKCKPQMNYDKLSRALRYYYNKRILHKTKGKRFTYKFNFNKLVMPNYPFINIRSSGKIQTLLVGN
How it was run: as §1

ETV6 = ETV6 (Homo sapiens, UniProt P41212 1-452)
How it was run: as §1

FEV = biological target: T8, FEV (Homo sapiens, UniProt Q99581 1-238)
T8 sequence: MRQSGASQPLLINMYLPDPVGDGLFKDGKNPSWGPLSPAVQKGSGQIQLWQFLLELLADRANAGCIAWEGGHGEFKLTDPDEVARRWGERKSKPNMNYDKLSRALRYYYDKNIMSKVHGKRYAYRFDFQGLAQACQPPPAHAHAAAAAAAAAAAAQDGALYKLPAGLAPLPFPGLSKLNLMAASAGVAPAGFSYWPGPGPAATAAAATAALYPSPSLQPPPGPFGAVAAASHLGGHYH
How it was run: as §1

ETS2 = biological target: T9, ETS2 (Homo sapiens, UniProt P15036 1-469)
T9 sequence: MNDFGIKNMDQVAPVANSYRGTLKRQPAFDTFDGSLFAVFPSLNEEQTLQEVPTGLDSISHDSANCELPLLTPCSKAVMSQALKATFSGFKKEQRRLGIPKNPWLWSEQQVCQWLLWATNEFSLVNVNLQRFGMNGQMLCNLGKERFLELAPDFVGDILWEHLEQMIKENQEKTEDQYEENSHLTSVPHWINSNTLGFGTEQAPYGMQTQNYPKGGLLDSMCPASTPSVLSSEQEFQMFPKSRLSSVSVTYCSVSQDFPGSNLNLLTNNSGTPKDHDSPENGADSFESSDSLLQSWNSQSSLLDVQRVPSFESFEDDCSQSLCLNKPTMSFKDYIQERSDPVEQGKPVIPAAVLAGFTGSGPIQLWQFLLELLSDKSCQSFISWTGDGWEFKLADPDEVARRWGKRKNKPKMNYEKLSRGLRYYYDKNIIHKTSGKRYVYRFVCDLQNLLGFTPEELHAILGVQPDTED
How it was run: as §1

Chain of ELF4 (Q99607 whole entry): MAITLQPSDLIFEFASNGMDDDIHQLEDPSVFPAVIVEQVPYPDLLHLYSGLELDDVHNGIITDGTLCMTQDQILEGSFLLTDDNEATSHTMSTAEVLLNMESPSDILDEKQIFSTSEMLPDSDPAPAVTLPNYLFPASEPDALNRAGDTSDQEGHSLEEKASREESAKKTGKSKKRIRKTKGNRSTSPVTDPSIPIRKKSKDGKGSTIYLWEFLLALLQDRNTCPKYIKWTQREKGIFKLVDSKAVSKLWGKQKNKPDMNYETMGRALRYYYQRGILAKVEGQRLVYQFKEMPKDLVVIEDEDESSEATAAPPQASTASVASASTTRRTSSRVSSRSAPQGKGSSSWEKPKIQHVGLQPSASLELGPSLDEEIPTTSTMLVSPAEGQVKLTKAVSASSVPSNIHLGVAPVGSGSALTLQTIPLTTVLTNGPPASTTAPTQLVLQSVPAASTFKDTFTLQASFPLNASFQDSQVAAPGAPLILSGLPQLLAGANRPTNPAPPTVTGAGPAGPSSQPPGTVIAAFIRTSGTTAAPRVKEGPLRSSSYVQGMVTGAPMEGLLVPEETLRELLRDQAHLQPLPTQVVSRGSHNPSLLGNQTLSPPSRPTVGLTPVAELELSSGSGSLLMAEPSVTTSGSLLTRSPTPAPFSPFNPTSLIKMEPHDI
Chain of ETV6 (P41212 whole entry): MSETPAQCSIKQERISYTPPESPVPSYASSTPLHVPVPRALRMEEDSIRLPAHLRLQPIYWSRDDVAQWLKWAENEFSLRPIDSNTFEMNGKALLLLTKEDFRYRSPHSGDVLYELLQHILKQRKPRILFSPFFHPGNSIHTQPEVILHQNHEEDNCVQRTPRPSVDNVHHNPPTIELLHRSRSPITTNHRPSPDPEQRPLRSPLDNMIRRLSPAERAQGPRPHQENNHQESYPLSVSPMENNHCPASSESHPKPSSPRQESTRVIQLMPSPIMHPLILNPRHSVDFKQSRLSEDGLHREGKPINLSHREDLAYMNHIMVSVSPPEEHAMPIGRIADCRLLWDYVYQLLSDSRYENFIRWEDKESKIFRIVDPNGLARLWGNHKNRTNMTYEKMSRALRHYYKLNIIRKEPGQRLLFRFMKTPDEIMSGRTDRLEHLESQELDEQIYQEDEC
Chain of ETV5 (P41161 whole entry): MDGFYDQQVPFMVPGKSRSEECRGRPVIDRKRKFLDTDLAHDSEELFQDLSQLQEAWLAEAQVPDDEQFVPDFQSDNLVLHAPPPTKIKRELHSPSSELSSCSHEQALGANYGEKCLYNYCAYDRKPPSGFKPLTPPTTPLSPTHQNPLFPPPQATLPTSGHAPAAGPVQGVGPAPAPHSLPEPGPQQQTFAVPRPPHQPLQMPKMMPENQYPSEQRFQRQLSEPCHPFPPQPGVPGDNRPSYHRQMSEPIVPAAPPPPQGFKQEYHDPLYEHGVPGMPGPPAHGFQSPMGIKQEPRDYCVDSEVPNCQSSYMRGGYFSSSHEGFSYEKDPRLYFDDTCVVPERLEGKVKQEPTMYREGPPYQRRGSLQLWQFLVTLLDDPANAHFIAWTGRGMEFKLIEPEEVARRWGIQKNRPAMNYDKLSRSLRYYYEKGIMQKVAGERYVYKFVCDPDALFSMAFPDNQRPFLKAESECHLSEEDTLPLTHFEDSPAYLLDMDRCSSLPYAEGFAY
Chain of ELF1 (P32519 whole entry): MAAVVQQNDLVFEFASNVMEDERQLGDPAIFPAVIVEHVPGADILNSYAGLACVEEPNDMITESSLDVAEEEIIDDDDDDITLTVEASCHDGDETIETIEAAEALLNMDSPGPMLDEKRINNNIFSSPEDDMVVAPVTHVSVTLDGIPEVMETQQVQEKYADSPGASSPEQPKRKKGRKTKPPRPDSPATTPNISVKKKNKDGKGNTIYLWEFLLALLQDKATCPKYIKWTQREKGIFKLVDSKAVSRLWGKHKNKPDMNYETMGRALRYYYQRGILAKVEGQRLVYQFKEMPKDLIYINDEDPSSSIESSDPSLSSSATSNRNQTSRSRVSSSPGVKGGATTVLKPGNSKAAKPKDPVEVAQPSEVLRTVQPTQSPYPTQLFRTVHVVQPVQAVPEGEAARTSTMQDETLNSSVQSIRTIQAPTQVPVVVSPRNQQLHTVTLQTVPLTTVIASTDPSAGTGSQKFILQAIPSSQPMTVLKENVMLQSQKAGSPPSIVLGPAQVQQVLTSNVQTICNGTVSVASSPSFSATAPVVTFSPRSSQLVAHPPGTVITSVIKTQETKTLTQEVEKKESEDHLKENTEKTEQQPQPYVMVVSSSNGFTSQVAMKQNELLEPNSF
Chain of ETV1 (P50549 whole entry): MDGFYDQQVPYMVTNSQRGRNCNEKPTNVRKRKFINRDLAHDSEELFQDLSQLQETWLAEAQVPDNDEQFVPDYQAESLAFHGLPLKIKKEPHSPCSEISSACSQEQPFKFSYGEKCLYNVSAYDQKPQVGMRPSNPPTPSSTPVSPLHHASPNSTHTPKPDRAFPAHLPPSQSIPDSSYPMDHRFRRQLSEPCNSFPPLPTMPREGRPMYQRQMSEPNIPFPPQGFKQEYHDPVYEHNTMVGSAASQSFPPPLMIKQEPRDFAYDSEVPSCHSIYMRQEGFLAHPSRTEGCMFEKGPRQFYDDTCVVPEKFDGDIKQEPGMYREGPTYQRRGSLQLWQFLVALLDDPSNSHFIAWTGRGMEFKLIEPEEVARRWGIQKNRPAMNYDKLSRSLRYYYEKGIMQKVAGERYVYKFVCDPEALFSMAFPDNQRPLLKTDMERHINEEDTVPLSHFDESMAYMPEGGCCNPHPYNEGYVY

Row | Sequence | binding signal (ELK1) | binding signal (GABPA) | binding signal (ELF1) | binding signal (ETV5) | binding signal (ELF4) | binding signal (ELK4) | binding signal (ELF3) | binding signal (ETV1) | binding signal (ERF) | binding signal (ETV3L) | binding signal (ETV3) | binding signal (ETV6) | binding signal (FEV) | binding signal (ETS2)
1 | GCAAAC | 1.03 fold enrichment (6-mer frequency, TF over GST control) | 1.01 fold enrichment (6-mer frequency, TF over GST control) | 1.01 fold enrichment (6-mer frequency, TF over GST control) | 1.01 fold enrichment (6-mer frequency, TF over GST control) | 1.06 fold enrichment (6-mer frequency, TF over GST control) | 1.02 fold enrichment (6-mer frequency, TF over GST control) | 1.13 fold enrichment (6-mer frequency, TF over GST control) | 1.03 fold enrichment (6-mer frequency, TF over GST control) | 1.01 fold enrichment (6-mer frequency, TF over GST control) | 1.05 fold enrichment (6-mer frequency, TF over GST control) | 1.04 fold enrichment (6-mer frequency, TF over GST control) | 1.06 fold enrichment (6-mer frequency, TF over GST control) |  | 
2 | TGGGCA |  |  | 1.06 fold enrichment (6-mer frequency, TF over GST control) | 1.04 fold enrichment (6-mer frequency, TF over GST control) | 1.04 fold enrichment (6-mer frequency, TF over GST control) | 1.06 fold enrichment (6-mer frequency, TF over GST control) |  |  |  | 1.04 fold enrichment (6-mer frequency, TF over GST control) |  | 1.02 fold enrichment (6-mer frequency, TF over GST control) | 1.01 fold enrichment (6-mer frequency, TF over GST control) | 1.04 fold enrichment (6-mer frequency, TF over GST control)
